# Experimental data from paper PMC7862700, “An all-to-all approach to the identification of sequence-specific readers for epigenetic DNA modifications on cytosine”.
# How the values were obtained:
# Experiment in all cases: DAPPL (digital affinity profiling via proximity ligation, sequencing); 10 mM Tris-HCl pH 7.5, 50 mM NaCl, 1 mM DTT, 4% glycerol, room temperature, 30 min; GST-TFs on glutathione beads, 16-mer random dsDNA library, 0.1% formaldehyde crosslink after washing; high values mean tight binding
# FLI1 = target: T1, FLI1 (Homo sapiens, UniProt Q01543 1-452); details: protein: recombinant; tags: N-terminal GST; dsDNA, one strand shown
# T1 sequence: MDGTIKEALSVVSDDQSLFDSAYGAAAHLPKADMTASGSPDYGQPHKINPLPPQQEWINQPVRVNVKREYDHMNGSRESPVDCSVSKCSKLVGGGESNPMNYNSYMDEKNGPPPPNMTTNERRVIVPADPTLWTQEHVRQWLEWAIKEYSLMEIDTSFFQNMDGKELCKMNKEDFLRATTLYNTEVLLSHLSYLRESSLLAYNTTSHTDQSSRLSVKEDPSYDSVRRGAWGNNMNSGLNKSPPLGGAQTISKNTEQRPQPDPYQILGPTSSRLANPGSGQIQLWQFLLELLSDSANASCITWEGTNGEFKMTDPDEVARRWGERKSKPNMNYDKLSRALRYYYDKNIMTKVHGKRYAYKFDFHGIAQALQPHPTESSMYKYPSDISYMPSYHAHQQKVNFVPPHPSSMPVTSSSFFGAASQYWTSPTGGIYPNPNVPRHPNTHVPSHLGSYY
# Outline: (§1)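 Sequencing on an Illumina NextSeq500 followed washing, crosslinking with 0.1% formaldehyde, proximity ligation (BsaI/T4 ligase, 1 h, 37 °C) and PCR amplification of pools that had been incubated for 30 min at room temperature with 200 nmole of a random double-stranded 16-mer DNA library in Tris/NaCl/DTT/glycerol buffer. Each pool held DNA-barcoded human transcription factors, expressed in yeast as GST fusions and captured on glutathione beads, plus a tag-only sample. Binding signal is a hexamer's read frequency for a factor divided by its frequency in the tag-only sample.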
# ELK1 = target: T2, ELK1 (Homo sapiens, UniProt P19419 1-428); details: protein: recombinant; tags: N-terminal GST; dsDNA, one strand shown
# T2 sequence: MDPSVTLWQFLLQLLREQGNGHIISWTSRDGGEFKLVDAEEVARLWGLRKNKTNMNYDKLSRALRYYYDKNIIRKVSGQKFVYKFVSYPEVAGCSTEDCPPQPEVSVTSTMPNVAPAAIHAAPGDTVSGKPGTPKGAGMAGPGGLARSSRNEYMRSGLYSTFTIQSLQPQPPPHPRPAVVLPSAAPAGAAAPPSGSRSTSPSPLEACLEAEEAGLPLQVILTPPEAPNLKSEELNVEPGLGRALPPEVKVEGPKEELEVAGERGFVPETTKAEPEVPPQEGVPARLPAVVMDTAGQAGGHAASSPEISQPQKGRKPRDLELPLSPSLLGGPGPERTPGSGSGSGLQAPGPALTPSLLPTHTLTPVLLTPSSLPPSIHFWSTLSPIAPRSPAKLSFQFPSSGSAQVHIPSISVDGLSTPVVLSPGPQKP
# Outline: as §1
# GABPA = target: T3, GABPA (Homo sapiens, UniProt Q06546 1-454); details: protein: recombinant; tags: N-terminal GST; dsDNA, one strand shown
# T3 sequence: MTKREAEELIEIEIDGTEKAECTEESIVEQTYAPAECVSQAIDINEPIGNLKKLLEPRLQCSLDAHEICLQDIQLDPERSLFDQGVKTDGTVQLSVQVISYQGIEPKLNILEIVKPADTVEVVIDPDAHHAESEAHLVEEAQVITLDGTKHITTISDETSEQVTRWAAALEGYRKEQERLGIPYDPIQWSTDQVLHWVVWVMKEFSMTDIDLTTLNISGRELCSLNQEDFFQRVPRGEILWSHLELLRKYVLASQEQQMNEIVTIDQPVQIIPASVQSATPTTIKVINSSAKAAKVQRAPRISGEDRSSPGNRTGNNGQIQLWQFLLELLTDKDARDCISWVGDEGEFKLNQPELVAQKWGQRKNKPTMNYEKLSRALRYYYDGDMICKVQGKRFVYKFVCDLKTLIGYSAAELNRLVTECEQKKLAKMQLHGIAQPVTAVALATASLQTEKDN
# Outline: as §1
# ERG = target: T4, ERG (Homo sapiens, UniProt P11308 1-479); details: protein: recombinant; tags: N-terminal GST; dsDNA, one strand shown
# T4 sequence: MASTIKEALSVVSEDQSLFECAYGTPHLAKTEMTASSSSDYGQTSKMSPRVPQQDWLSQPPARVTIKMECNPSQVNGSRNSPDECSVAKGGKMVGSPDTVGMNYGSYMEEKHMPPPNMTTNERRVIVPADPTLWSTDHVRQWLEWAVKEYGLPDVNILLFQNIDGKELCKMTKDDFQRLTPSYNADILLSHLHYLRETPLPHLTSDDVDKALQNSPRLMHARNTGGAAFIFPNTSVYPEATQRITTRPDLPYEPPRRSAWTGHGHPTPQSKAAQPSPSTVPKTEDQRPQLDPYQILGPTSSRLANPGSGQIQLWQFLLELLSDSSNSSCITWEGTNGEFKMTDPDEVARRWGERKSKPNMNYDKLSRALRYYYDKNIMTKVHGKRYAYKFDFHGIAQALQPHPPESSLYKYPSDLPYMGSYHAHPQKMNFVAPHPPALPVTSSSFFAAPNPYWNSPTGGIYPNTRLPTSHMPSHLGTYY
# Outline: as §1
# ELF1 = ELF1 (Homo sapiens, UniProt P32519 1-619); details: protein: recombinant; tags: N-terminal GST; dsDNA, one strand shown
# ELF1, sequence (P32519 whole entry): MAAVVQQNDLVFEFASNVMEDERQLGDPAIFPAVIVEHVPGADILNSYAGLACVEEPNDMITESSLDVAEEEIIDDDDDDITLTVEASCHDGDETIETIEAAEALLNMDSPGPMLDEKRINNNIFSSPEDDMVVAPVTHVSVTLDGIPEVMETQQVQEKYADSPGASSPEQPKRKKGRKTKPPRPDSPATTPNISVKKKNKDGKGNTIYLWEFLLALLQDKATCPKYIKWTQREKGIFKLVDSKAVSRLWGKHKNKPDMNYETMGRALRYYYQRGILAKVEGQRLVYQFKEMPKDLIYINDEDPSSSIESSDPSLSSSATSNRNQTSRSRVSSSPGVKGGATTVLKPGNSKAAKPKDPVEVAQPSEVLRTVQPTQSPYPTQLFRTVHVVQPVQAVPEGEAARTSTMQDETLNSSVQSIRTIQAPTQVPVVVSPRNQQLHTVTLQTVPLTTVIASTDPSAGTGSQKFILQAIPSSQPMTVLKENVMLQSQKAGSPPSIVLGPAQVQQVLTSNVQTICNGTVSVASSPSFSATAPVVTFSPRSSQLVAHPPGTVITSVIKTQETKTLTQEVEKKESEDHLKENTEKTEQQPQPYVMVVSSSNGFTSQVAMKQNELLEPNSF
# Outline: as §1
# EHF = target: T5, EHF (Homo sapiens, UniProt Q9NZC4 1-300); details: protein: recombinant; tags: N-terminal GST; dsDNA, one strand shown
# T5 sequence: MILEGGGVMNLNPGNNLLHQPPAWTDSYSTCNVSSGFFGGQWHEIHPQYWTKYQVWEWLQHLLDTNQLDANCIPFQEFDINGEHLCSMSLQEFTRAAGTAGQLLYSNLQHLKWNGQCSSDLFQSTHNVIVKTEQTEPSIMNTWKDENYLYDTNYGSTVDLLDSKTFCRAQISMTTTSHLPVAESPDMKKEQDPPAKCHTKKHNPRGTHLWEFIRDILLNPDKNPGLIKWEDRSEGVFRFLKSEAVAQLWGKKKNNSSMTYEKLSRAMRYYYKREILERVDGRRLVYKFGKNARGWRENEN
# Outline: as §1
# SPI1 = SPI1 (Homo sapiens, UniProt P17947 1-270); details: protein: recombinant; tags: N-terminal GST; dsDNA, one strand shown
# Outline: as §1
# SPIB = SPIB (Homo sapiens, UniProt Q01892 1-262); details: protein: recombinant; tags: N-terminal GST; dsDNA, one strand shown
# SPIB, sequence (Q01892 whole entry): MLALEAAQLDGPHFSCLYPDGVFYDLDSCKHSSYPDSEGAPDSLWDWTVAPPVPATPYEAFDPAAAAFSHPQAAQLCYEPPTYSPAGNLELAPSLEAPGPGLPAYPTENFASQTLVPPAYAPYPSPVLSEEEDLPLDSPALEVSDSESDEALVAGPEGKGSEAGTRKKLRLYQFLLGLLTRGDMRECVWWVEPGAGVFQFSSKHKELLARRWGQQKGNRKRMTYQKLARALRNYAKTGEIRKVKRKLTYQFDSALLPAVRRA
# Outline: as §1
# ELK3 = target: T6, ELK3 (Homo sapiens, UniProt P41970 1-407); details: protein: recombinant; tags: N-terminal GST; dsDNA, one strand shown
# T6 sequence: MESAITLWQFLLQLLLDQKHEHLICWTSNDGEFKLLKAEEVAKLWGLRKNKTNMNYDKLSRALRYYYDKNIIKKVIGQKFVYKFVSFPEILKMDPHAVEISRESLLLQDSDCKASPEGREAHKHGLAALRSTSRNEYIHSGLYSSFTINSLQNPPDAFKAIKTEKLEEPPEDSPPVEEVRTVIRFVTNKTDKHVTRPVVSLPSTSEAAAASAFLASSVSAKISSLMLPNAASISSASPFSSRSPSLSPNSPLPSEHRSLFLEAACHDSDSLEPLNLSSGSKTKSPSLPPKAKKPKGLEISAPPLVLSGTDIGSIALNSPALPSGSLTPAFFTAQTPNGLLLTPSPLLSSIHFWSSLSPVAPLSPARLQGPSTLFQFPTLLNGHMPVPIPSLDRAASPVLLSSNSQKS
# Outline: as §1
# FEV = target: T7, FEV (Homo sapiens, UniProt Q99581 1-238); details: protein: recombinant; tags: N-terminal GST; dsDNA, one strand shown
# T7 sequence: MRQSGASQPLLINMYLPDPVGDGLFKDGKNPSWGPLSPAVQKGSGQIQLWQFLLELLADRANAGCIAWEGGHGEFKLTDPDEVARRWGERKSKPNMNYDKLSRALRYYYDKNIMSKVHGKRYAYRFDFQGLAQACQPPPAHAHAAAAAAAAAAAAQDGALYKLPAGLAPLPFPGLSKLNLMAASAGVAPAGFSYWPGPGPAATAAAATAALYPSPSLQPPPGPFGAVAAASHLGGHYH
# Outline: as §1
# ETV5 = ETV5 (Homo sapiens, UniProt P41161 1-510); details: protein: recombinant; tags: N-terminal GST; dsDNA, one strand shown
# ETV5, sequence (P41161 whole entry): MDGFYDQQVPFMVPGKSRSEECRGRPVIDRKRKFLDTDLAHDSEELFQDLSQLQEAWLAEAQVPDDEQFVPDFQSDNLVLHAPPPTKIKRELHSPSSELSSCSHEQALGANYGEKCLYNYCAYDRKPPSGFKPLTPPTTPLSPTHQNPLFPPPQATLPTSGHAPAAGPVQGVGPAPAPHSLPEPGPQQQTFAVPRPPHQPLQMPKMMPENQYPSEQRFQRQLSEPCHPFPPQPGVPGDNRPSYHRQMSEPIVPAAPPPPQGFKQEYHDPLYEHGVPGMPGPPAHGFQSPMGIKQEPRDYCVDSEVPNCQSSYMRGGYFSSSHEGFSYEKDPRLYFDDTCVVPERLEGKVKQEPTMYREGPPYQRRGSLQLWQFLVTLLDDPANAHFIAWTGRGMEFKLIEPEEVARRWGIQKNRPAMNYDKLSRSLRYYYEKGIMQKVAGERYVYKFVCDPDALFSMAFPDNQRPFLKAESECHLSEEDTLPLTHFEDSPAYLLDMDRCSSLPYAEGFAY
# Outline: as §1
# HSF1 = HSF1 (Homo sapiens, UniProt Q00613 1-529); details: protein: recombinant; tags: N-terminal GST; chain copies: 3; dsDNA, one strand shown
# HSF1, sequence (Q00613 whole entry): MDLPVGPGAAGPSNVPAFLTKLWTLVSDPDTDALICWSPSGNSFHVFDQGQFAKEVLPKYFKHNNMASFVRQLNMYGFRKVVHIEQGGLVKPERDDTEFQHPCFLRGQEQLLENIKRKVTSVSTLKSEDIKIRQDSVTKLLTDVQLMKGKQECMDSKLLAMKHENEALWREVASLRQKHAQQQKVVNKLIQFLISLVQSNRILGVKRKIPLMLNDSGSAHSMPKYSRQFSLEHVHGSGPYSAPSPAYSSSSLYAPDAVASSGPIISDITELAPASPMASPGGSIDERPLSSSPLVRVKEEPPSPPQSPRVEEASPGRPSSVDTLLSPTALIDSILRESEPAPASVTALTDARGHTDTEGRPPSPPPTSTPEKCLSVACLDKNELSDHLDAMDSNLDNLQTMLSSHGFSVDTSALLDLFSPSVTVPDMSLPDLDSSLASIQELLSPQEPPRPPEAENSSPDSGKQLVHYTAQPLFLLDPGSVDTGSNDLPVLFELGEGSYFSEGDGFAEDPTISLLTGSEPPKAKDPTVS
# Outline: as §1
# SPIC = target: T8, SPIC (Homo sapiens, UniProt Q8N5J4 1-248); details: protein: recombinant; tags: N-terminal GST; dsDNA, one strand shown
# T8 sequence: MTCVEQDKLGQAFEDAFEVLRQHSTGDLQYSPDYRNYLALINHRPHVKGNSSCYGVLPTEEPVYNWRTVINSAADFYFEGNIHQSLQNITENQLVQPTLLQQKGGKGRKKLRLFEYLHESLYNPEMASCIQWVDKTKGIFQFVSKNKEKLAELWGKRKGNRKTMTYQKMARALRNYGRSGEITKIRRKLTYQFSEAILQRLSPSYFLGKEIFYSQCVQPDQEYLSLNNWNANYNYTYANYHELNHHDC
# Outline: as §1
# ELF4 = ELF4 (Homo sapiens, UniProt Q99607 1-663); details: protein: recombinant; tags: N-terminal GST; dsDNA, one strand shown
# ELF4, sequence (Q99607 whole entry): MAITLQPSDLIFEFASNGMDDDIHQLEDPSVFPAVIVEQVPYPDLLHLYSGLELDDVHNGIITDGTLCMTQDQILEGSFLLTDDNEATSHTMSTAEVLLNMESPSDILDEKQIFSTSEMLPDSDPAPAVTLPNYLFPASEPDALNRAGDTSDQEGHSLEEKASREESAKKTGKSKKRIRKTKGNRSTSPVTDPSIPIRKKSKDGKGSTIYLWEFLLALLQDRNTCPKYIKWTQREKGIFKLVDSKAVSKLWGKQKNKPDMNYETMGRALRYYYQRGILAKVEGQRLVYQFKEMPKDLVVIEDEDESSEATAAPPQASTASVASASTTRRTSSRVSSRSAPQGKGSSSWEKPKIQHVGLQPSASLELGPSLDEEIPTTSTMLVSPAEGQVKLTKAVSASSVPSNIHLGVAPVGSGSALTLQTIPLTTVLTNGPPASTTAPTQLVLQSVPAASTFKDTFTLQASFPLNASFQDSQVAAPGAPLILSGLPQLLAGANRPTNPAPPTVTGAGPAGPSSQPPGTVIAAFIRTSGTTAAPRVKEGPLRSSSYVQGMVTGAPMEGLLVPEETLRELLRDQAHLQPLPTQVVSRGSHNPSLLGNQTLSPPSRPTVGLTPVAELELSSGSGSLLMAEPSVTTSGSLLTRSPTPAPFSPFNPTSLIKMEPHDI
# Outline: as §1
# ELK4 = target: T9, ELK4 (Homo sapiens, UniProt P28324-2 1-405); details: protein: recombinant; tags: N-terminal GST; dsDNA, one strand shown
# T9 sequence: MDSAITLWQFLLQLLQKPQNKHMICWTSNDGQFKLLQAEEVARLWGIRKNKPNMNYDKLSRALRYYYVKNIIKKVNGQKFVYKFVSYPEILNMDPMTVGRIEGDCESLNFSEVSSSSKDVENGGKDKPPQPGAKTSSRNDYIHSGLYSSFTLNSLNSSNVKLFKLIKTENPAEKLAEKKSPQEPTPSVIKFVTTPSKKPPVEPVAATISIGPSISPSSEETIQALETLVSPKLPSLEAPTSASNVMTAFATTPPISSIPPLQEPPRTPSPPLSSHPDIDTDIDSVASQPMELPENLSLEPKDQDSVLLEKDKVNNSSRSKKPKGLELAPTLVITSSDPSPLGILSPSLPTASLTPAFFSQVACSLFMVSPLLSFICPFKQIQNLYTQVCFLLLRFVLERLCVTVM
# Outline: as §1
# ETV2 = target: T10, ETV2 (Homo sapiens, UniProt O00321 1-342); details: protein: recombinant; tags: N-terminal GST; dsDNA, one strand shown
# T10 sequence: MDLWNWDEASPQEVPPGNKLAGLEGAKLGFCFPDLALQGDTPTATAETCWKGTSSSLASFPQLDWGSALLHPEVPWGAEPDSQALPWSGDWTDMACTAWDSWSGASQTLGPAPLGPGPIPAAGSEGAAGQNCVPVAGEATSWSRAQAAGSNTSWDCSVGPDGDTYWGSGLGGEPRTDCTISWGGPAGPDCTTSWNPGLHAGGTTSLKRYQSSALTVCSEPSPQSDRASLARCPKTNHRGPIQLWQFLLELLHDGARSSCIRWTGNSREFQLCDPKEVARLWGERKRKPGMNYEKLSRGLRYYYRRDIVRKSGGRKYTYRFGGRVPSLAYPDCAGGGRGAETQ
# Outline: as §1
# ELF3 = target: T11, ELF3 (Homo sapiens, UniProt P78545 1-371); details: protein: recombinant; tags: N-terminal GST; dsDNA, one strand shown
# T11 sequence: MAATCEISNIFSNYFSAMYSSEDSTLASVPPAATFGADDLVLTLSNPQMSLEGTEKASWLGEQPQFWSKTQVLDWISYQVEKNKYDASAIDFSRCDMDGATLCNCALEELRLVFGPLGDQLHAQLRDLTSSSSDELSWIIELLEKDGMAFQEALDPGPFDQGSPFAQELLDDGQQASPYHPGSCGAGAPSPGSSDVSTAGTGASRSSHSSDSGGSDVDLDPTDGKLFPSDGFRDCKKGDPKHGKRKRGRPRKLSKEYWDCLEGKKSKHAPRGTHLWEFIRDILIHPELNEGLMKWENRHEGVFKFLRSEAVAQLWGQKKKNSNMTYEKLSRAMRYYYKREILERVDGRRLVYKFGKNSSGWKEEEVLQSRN
# Outline: as §1
# CRX = CRX (Homo sapiens, UniProt O43186 1-299); details: protein: recombinant; tags: N-terminal GST; dsDNA, one strand shown
# CRX, sequence (O43186 whole entry): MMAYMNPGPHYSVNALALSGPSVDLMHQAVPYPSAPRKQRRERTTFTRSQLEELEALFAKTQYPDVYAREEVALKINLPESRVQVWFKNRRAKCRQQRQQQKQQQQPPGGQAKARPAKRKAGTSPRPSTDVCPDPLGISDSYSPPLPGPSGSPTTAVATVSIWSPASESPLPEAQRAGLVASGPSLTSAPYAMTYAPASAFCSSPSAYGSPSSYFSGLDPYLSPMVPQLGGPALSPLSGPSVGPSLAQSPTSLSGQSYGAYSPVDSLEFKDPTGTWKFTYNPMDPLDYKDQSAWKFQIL
# Outline: as §1
# ETV1 = ETV1 (Homo sapiens, UniProt P50549 1-477); details: protein: recombinant; tags: N-terminal GST; dsDNA, one strand shown
# ETV1, sequence (P50549 whole entry): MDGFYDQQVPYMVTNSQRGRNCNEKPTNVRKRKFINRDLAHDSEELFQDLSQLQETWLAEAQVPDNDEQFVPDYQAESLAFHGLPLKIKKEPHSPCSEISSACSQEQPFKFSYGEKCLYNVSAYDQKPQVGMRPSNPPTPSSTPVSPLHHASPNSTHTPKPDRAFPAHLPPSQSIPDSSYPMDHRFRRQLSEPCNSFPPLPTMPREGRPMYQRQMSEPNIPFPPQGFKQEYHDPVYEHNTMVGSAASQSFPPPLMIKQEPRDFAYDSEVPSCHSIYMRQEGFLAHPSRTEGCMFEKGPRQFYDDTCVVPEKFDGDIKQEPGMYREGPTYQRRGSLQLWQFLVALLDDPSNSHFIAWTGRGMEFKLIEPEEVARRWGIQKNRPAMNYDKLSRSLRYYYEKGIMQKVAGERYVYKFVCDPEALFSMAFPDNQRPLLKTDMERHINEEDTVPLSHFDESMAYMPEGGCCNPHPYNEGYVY
# Outline: as §1
sequence,measurement,setting,value
TAGCCC,binding signal,FLI1,"1.23 fold enrichment (6-mer frequency, TF over GST control)"
same,binding signal,ELK1,"1.18 fold enrichment (6-mer frequency, TF over GST control)"
same,binding signal,GABPA,"1.12 fold enrichment (6-mer frequency, TF over GST control)"
same,binding signal,ERG,"1.12 fold enrichment (6-mer frequency, TF over GST control)"
same,binding signal,ELF1,"1.08 fold enrichment (6-mer frequency, TF over GST control)"
same,binding signal,EHF,"1.21 fold enrichment (6-mer frequency, TF over GST control)"
same,binding signal,SPI1,"1.13 fold enrichment (6-mer frequency, TF over GST control)"
same,binding signal,SPIB,"1.16 fold enrichment (6-mer frequency, TF over GST control)"
same,binding signal,ELK3,"1.24 fold enrichment (6-mer frequency, TF over GST control)"
same,binding signal,FEV,"1.21 fold enrichment (6-mer frequency, TF over GST control)"
same,binding signal,ETV5,"1.18 fold enrichment (6-mer frequency, TF over GST control)"
same,binding signal,HSF1,"1.19 fold enrichment (6-mer frequency, TF over GST control)"
same,binding signal,SPIC,"1.23 fold enrichment (6-mer frequency, TF over GST control)"
same,binding signal,ELF4,"1.28 fold enrichment (6-mer frequency, TF over GST control)"
same,binding signal,ELK4,"1.15 fold enrichment (6-mer frequency, TF over GST control)"
same,binding signal,ETV2,"1.15 fold enrichment (6-mer frequency, TF over GST control)"
same,binding signal,ELF3,"1.08 fold enrichment (6-mer frequency, TF over GST control)"
same,binding signal,CRX,"1.36 fold enrichment (6-mer frequency, TF over GST control)"
same,binding signal,ETV1,"1.12 fold enrichment (6-mer frequency, TF over GST control)"
